According to ChEMBL document CHEMBL3988442, “University of Dundee, Small-Polar-MMV Screening Library” (2021):
About 950 (1.4%) of roughly 69,000 compounds showed an effect of 50% or more. What follows is part of a selection rich in strong results, with near analogues and random picks from the rest.

tested on: Mycobacterium tuberculosis; experiment: Cornell M. t heat shock assay; assay type: functional, organism-based; set-up: dose or concentration left out as unconfirmed; note: in the data most compounds retested in dose-response had high values

| SMILES | Percent Effect [%] |
| --- | --- |
| CCCc1cc(=O)n(CC(N)=O)c(-n2nc(C)cc2C)n1 | 28.09 |
| Cl.Cn1cc([C@@H]2CN(S(=O)(=O)c3ccccc3F)C[C@H]2N)c2ccncc21 | -1.741 |
| CN(CCc1ccccc1)Cc1nc2c(cnn2C)c(=O)[nH]1 | 14.44 |
| Cc1nc(-n2nc(-c3cccs3)cc2N)[nH]c(=O)c1C | 103.7 |
| CC(C)(C)n1nc(C(=O)NC2CCN(CC(N)=O)CC2)cc1C1CC1 | 19.52 |
| Cc1nc(CN2CCC23CCN(Cc2ccco2)CC3)cs1 | 77.77 |
| Cc1nc(CN2CCC3(CCCO3)CC2)c2ccccn12 | 77.67 |
| Clc1ccccc1C1(c2ccnc(C3CC3)n2)CCNCC1 | -18.26 |
| CNC(=O)CN1CCCC12CCN(C(=O)c1ccc(F)cc1)CC2.O=C(O)C(F)(F)F | -33.92 |
| CCn1nc(CC(C)C)cc1C(=O)NCCn1cccc1 | 49.17 |
| Cc1cccc(Nc2cc(C)nc(C3CCCCN3CC(N)=O)n2)n1 (centres undefined) | -15.32 |
| COc1ccccc1CC(=O)N1CCCC(n2nc(C)nc2C)C1 (centres undefined) | -10.87 |
| O[C@@H]1CN(c2nc3ccccc3s2)CC[C@H]1c1ccc2c(c1)OCO2 | -12.43 |
| Cc1nc(C2CCN(C)CC2)cc(N2CCOc3ccc(Cl)cc3C2)n1 | -13.3 |
| COc1cccc(OC)c1CN1CC(=O)N(c2ccc(C)cc2)CC1C (centres undefined) | 53.82 |
| O=c1[nH]c(N2CCCCC2)nc2c1CCN(Cc1cccnc1)C2 | -9.833 |
| CCC(CN1CCCC1)n1cncc1-c1cnn(-c2ccccc2)c1.Cl (centres undefined) | -7.106 |
| CN(C)CCN1CCCC12CCN(C(=O)c1ccoc1)CC2.O=C(O)C(F)(F)F.O=C(O)C(F)(F)F | -7.317 |
| CCN1CCOCC2(CCCN(C(=O)c3ccncc3F)C2)C1.O=C(O)C(F)(F)F (centres undefined) | -0.7478 |
| CS(=O)(=O)N1CCC(C(=O)NC(Cc2ccsc2)c2ccccn2)CC1 (centres undefined) | -2.015 |
| Cc1ccsc1-c1cccc(-c2ccn(CC3CCNC3)n2)c1 (centres undefined) | 84.67 |
| O=C(O)C(F)(F)F.c1ccc(CN2Cc3nccn3CC(Cn3cncn3)C2)nc1 (centres undefined) | -29.71 |
| Fc1cccc(CN2CCC(c3noc(-c4cnccn4)n3)CC2)c1F | -19.36 |

| SMILES | Percent Effect [%] |
| --- | --- |
| COc1ncccc1C(=O)N1CC[C@H]2C[C@H](c3nnc(C)[nH]3)O[C@@H]2C1.O=C(O)C(F)(F)F | -43.18 |
| CN1CCc2nc(C3CCN(C(=O)CCC4CCCC4)CC3)ncc2C1 | 104.5 |
| CN(Cc1ncc(-c2ccccc2)o1)CC1CCCN1c1cccnn1 (centres undefined) | 0.462 |
| Cn1c(CNCC2CCCN2c2cccnn2)nc2ccccc21 (centres undefined) | 3.675 |
| Cn1ccnc1CN1CCC2(CC1)COC2.O=C(O)C(F)(F)F | 6.701 |
| Cc1oncc1C(=O)N1C[C@H](OCc2ccccn2)[C@H]2OCCC[C@H]21.O=C(O)C(F)(F)F | -20.31 |
| Cc1ccc(N2CCN(c3ccccc3C)CC2C)nn1 (centres undefined) | 2.644 |
| NC1(c2nc(-c3cccs3)cc(=O)[nH]2)CCCCC1 | -38.51 |
| CCc1nnc2n1CCN(Cc1csc(-c3ccc(C)o3)n1)C2 | 49.84 |
| Cc1cnc(CNC(=O)[C@@]23CCO[C@@H]2CCN(C2CCCC2)C3)cn1.O=C(O)C(F)(F)F | 35.39 |
| CNC(=O)CN1CC[C@H]2CN(C(=O)c3ccccc3F)C[C@H]2C1.O=C(O)C(F)(F)F | -22.98 |
| O=C(O)C(F)(F)F.O=C(c1ccc[nH]1)N1CCCn2c(CNC3CCC3)nnc2C1 | 92.9 |
| COc1ccccc1CC(=O)NCc1c(C)nc2cc(=O)[nH]n2c1C | 71.9 |
| CC(C)c1cc(=O)[nH]c(-n2nc(C3CC3)cc2N)n1 | 103 |
| COC(=O)N1CCN(Cc2ccccc2Cl)CC1 | -12.81 |
| COc1ccc(CN(Cc2cncn2C)CC2CCCO2)cc1.O=C(O)CC(O)(CC(=O)O)C(=O)O (centres undefined) | 1.542 |
| Fc1ccc(F)c(CN2CCC(c3cnccn3)CC2)c1 | -4.596 |
| Cc1ccc(C(N)c2cccc(S(C)(=O)=O)c2)c(C)c1.Cl (centres undefined) | 1.87 |
| Cc1nc(-c2cc(Cl)cc3c2OC(CN)C3)c[nH]1 (centres undefined) | 52.4 |
| Cc1cccc(CN2CCc3nnc(CN4CCCCC4)n3CC2)n1.O=C(O)C(F)(F)F.O=C(O)C(F)(F)F | -5.727 |
| Cc1nc(CN2C[C@@H](CN3CCOCC3)[C@@H](CO)C2)c2ccccn12 | 1.211 |
| CCCNc1cc(-c2c[nH]nc2C2CCN(C(=O)C3CCC3)C2)ccn1 (centres undefined) | -8.816 |
| CCO[C@@H]1CC[C@H]2[C@H]1OCCN2CC1CCOCC1.O=C(O)C(F)(F)F | -50.97 |

| SMILES | Percent Effect [%] |
| --- | --- |
| Cc1cccc(CN2C(=O)CCC23CCN(C(=O)c2ccco2)CC3)n1.O=C(O)C(F)(F)F | -22.73 |
| C=C/C=c1\c(=C/C)oc2c(NCc3ccccc3)ncnc12 | -0.4342 |
| CC(C)CC(NCc1ccsc1)c1ccccn1 (centres undefined) | 95.2 |
| Cc1ncc(CNC(C)(C)CO)c2cc(C(=O)c3ccc(Br)cc3)oc12 | 39.89 |
| COCC(C)NCc1ccc2[nH]c(C)c(C)c2c1 (centres undefined) | -11.87 |
| CC(C)(C)c1nc(CN2CCCC2c2nnc3ccccn23)no1 (centres undefined) | 0.5342 |
| CC(NC(=O)NCCCN1CCCCCC1)c1nncn1C (centres undefined) | 12.17 |
| O=C1N(Cc2ccccc2F)CCCC12CCN(C1CCSCC1)C2 (centres undefined) | 35.05 |
| Cc1cc2nc(C(C)C)cc(NCCNc3ncccc3C)n2n1 | -16.57 |
| O=C(NCc1csc(Br)c1)c1ccncc1 | 14.96 |
| C=C1C(C)(C)[C@H]2CC[C@]1(C(=O)N1CCC(n3cc(CO)nn3)CC1)C2 | 11.02 |
| COCCn1c(-c2cccc(OC)c2)cnc1NC(=O)NCC(C)C | 22.14 |
| Cc1noc(C)c1C(=O)N1C[C@H]2CC[C@@H]1CN(c1cnccn1)C2 | -7.98 |
| COc1ccccc1CN1CC(O)CN(C(=O)OCC(C)C)CC1=O (centres undefined) | 1.526 |
| CCOCC1CN(Cc2cnn(C)c2)Cc2c1cnn2CC.O=C(O)C(F)(F)F (centres undefined) | -24.32 |
| O=C(Cc1ccccn1)N1CCN2C[C@H](Oc3cccc(F)c3)C[C@H]2C1.O=C(O)C(F)(F)F.O=C(O)C(F)(F)F | -12.23 |
| Cc1cccc(CN(Cc2ccccn2)S(=O)(=O)N(C)C)c1 | -11.53 |
| CN1CCN(C(=O)CCc2cccnc2)c2ccc(F)cc21 | 15.62 |
| Cc1nc2c(c(NCc3ccc(-c4ccccn4)s3)n1)CCNCC2 | -21.22 |
| Cc1cccnc1CN(C)C(C(=O)O)c1ccc(-n2cccn2)cc1 (centres undefined) | 85.61 |
| Cc1nc(NCc2ccc(C)o2)cc(C2CCNCC2)n1 | -22.33 |
| NC(=O)NC(=O)CN1CCN(c2nccs2)CC1 | -3.548 |
| CNc1oc(-c2ccc(OC)c(S(=O)(=O)N(C)C)c2)nc1C#N | 4.952 |

| SMILES | Percent Effect [%] |
| --- | --- |
| CC(C)(C)c1n[nH]c(C2CN(CCc3ccncc3)CCO2)n1 (centres undefined) | 12.04 |
| CC(C)CCN1C[C@H]2C[C@H](C(=O)NCC(C)C)[C@@H](C1)O2.O=C(O)C(F)(F)F | 22.63 |
| Cc1noc(CS(=O)(=O)CC(=O)NC(C)c2ccccc2)n1 (centres undefined) | 70.08 |
| c1cc(CN(CCCn2ccnc2)Cc2ccoc2)ccn1 | 0.7312 |
| Cc1ccc(CN(CCCN2CCOCC2)Cc2cncn2C)o1.O=C(O)CC(O)(CC(=O)O)C(=O)O | 7.314 |
| Cc1ccc(CN2CCC3(CCC(=O)N3CC(=O)N(C)C)CC2)s1.O=C(O)C(F)(F)F | 11.8 |
| CCc1cc(NCCc2cnccn2)n2nc(C)c(C)c2n1 | 78.14 |
| CN1CCCc2cc(-c3cncn3CCNC3CCS(=O)(=O)C3)ccc21.Cl (centres undefined) | -0.7285 |
| CO[C@H]1C[C@@H]2CN(C(=O)c3cc4cccc(F)c4[nH]3)C[C@@H]2C1 | 17.75 |
| Cc1nc2c(c(N3CCN(c4ncccc4C(N)=O)CC3)n1)CCNC2 | 6.854 |
| Cc1cccc(CN2CCc3nnc(Cn4cccc4)n3CC2)n1.O=C(O)C(F)(F)F | -14.44 |
| CN(Cc1nc(N)nc(N(C)C)n1)Cc1cccc2ccccc12 | -5.133 |
| CCc1cc(N(C)Cc2ccncn2)n2nc(C)c(C)c2n1 | 89.97 |
| Cc1ccc(-c2nc(CNC(C)CCO)[nH]c2-c2ccccn2)cc1 (centres undefined) | 77 |
| O=C(O)C(F)(F)F.c1ccc(N2CCCC3(CCN(Cc4cccs4)C3)C2)nc1 (centres undefined) | -4.42 |
| CCCn1nc(C)c(-c2cncn2CCN(C)C2CCCC2)c1C.Cl | 7.382 |
| Cc1nc(C2CCNC2)nc2c1CCC(=O)N2CC(C)C.Cl (centres undefined) | -0.8245 |
| Cc1ccc(CNCC(C)Oc2ccccn2)cc1.Cl (centres undefined) | -12.77 |
| O=C(CCc1n[nH]c2c1CCCC2)N1C[C@@H]2CC[C@H](C1)N(CC1CC1)C2 | 90.59 |
| CCN1C(=O)C2(CCN(CCN(C)C)CC2)c2ccccc21.O=C(O)C(F)(F)F.O=C(O)C(F)(F)F | -13.81 |
